Many of the other results were omitted from the sample, so hits are more common in it than they were.
Tg IFNy HTS: T. gondii growth inhibition under IFN-gamma; 3.8% of 69,000 active; Toxoplasma gondii growth in IFN-gamma-treated host cells; stronger effect = lower value; activity change, negative = inhibition, % (concentration not given with the values); in the data active means activity change below about -70%, passing the limit was not always enough;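 further: host cells are HeLa cells infected with Toxoplasma gondii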
Numbers stand for hits; 0 = inactive; ! = not confirmed by another sample.

SMILES | Tg IFNy HTS
Cc1nc2ccc(C(=O)N3CCCC4(CC3)CNC(=O)O4)cc2nc1C (centres undefined) | 0
COc1ccccc1N1CCN(C(=O)c2cc3cccnc3n(Cc3ccccc3)c2=O)CC1 | 0
FC(F)(F)c1cc(NC(=S)Sc2ccc(Cl)cc2)cc(C(F)(F)F)c1 | 0
Cc1ccccc1C1CCN(CCn2cnnc2)C1 (centres undefined) | 0
CCCCCCCC(=O)O | 0
FC(F)(F)c1ccnc(NCc2ccc3c(c2)OCO3)n1 | 0
Cc1nc(-c2ccc(F)cc2)sc1CCNC(=O)C(=O)Nc1ccc2c(c1)OCO2 | -72
CSCC[C@H]1CN2CCC[C@H]2CN1Cc1cccc(-n2nc(C)cc2C)c1 | 0
CCN1c2cc(C)ccc2-n2cccc2C12CCN(C(=O)Nc1ccc(C)c(C)c1)CC2 | -93
CC(=O)[C@H]1[C@H](C#N)C[C@H]2[C@@H]3CC=C4C[C@@H](O)CC[C@]4(C)[C@H]3CC[C@@]21C | -84
Cc1nc2sc3c(c2c(=O)[nH]1)CCC3 | 0
OCCn1cc(-c2ccc3c(c2)CC/C3=N\O)c(-c2ccncc2)n1 | -78!
Clc1ccc(Sc2nc3ccccc3nc2Sc2ccc(Cl)cc2)cc1 | 0
Cc1nc(-c2ccccc2)sc1CCNC(=O)C(=O)Nc1ccc2c(c1)OCO2 | -93.1
Nc1ccccc1NC(=O)c1ccc(CNc2nccc(-c3cccnc3)n2)cc1 | -79!
O=C(O)c1cnc(-c2ccccc2)nc1 | 0
Cc1nnc(SCCCn2c(N3CCC(C)CC3)nc3c2c(=O)[nH]c(=O)n3C)s1 | 0
CCN1CCCC1CN(Cc1cccs1)CC1CCOC1 (centres undefined) | 0
CC(C)NC(=O)c1cc2c(nc1N(C)C)CCN(C(=O)NC1CCCC1)CC2 | 0
COc1cccc(OCCN2CCN(c3ncnc4c3CCNC4)CC2)c1 | 0
COc1ccc(-c2noc(COc3cccnc3C)n2)c(OC)c1OC | 0
O=C1Cc2cc(CCN3CCN(c4nsc5ccccc45)CC3)c(Cl)cc2N1 | -80.5
COc1ccc(C(=O)N2CCN(c3cnn(C)c(=O)c3Cl)CC2)cc1OC | 0
c1ccc2c(c1)CCC21CCN(c2nncs2)CC1 | 0
O=C(O)CCS(=O)(=O)c1ncn[nH]1 | 0
SMILES | Tg IFNy HTS
Cc1nc2c(c(=O)n1C)CCN(C(=O)C1CCOC(C)(C)C1)CC2 (centres undefined) | 0
CC(C)CN1C(=O)CCc2cc(NS(=O)(=O)c3cccc(Cl)c3)ccc21 | -80.2
CN(C)c1ncc2c(n1)C1(CCN(c3ncccn3)C1)COC2 (centres undefined) | 0
Cc1ccc(NC(=O)c2c(O)c3ccccc3n(-c3ccccc3)c2=O)c(C)c1 | 0
CCc1cc(NCc2nc3ccccc3c(=O)[nH]2)nc(N2CCOCC2)n1 | 0
CCO[C@H]1CN(C(=O)N2CCCC2)[C@H]2CCCO[C@@H]12 | -96
COC(=O)CSC(=O)NC(=O)c1ccccc1Oc1ccc(Cl)cc1Cl | -91.7
COCC1C(=O)N(CC2CC2)CC12CCN(c1ncc(F)cn1)CC2 (centres undefined) | 0
O=C(c1ccccc1C1CCNC1)N1CCc2sccc2C1 (centres undefined) | 0
Cc1cccc(NCC2COC3(COCCN(Cc4nccn4C)C3)C2)c1 (centres undefined) | 0
COC(=O)c1cnc(Sc2ccc(Cl)cc2)nc1C(F)(F)F | -101
NC(=O)NCC(=O)N1CCCC(C(=O)c2ccc(-c3ccccc3)c(F)c2)C1 (centres undefined) | 0
CCn1c(C2CCNCC2)nn(CCSc2ccccc2)c1=O | 0
COc1cccc(C(C)N(C)C(=O)COc2cccnc2)c1 (centres undefined) | 0
COc1ccc(C(=O)N2C[C@H]3[C@@H](c4ccccc42)[C@@H](CO)N3Cc2ccccc2Cl)cc1 | 0
COc1ccc(CNC(=O)c2nc(Nc3ccc(F)cc3)c3ccccc3n2)c(OC)c1 | 0
O=C(Nc1cccc(F)c1)c1nc(Nc2ccccc2)c2ccccc2n1 | 0
COc1ccccc1N1CCN(Cc2cccc3nccnc23)C(C)C1 (centres undefined) | 0
O=C(C#Cc1ccccc1)Nc1ccc(OC(F)(F)F)cc1 | 0
CN(Cc1noc(C2CCCC2)n1)C(=O)c1cnn2c1CCCC2 | 0
Cc1[nH]nc(CCC(=O)N2C[C@@H]3[C@H](C2)[C@H]2CC[C@@H]3O2)c1C | 0
C[C@@H]1CN([C@@H](C)CO)S(=O)(=O)c2ccc(-c3ccc(F)cc3)cc2O[C@@H]1CN(C)Cc1ccccc1C(=O)O | 0
CCC(C(=O)N1CCN(c2ccccn2)CC1)n1c2ccccc2c2cnn(C)c(=O)c21 (centres undefined) | -73.2
CC(C)C(=O)NC1COC2(CCN(C(=O)Cc3ccccn3)CC2)C1 (centres undefined) | 0
CCN1c2cc(C)ccc2-n2cccc2C12CCN(S(=O)(=O)c1cccc(Cl)c1)CC2 | -84.3
SMILES | Tg IFNy HTS
COc1ccc(F)c(-c2nc(OC)cc(OC)n2)c1 | 0
COc1cccc(-c2n[nH]c3c2CN(C(=O)C2(C)CC(C)=NO2)CC3)c1 (centres undefined) | 0
CCOC(=O)c1nc(Nc2ccc(OC)c(OC)c2)c2ccccc2n1 | 0
CN(C)C(=O)CNC(=O)c1cc(-c2cnc(N3CCOCC3)nc2)cn1CC1CC1 | 0
COc1ccccc1NC(=O)Cn1c(=O)cc(-c2nc(C)no2)c2ccccc21 | 0
Cc1c(Cl)cccc1S(=O)(=O)N1[C@H]2CCNC[C@@H]1CC2 | 0
COc1ccc(F)c(CN2CCC(NS(C)(=O)=O)CC2)c1Cl | 0
CCCCOc1ccc(-c2nnn(CC(=O)c3ccc(C)cc3)n2)cc1 | 0
Clc1ccc(OCc2nc(CSc3ccccn3)no2)c(Cl)c1 | 0
Cc1nc(-c2ccc(Cl)cc2)sc1CCNC(=O)C(=O)Nc1cc(F)ccc1F | 0
CCN1c2cc(C)ccc2-n2cccc2C12CCN(S(=O)(=O)c1ccc(OC)c(OC)c1)CC2 | 0
CCc1ccccc1NC(=O)c1c(O)c2cccnc2n(-c2cccc(F)c2)c1=O | -104.4
COc1ccc(-c2nc(CCNC(=O)c3cccc4ccccc34)cs2)cc1OC | 0
CC(=O)NCCc1csc(C2CCCN(C(=O)Cc3ccccc3C)C2)n1 (centres undefined) | 0
Cc1ccc(S(=O)(=O)N(C)c2cncc(C(=O)NCc3ccccc3)c2)cc1 | 0
CCc1ccc(CNC(=O)c2c(O)c3cccnc3n(-c3cccc(OC)c3)c2=O)cc1 | 0
CN1CCN(C2=Nc3cc(F)ccc3Cc3ccccc32)CC1 | 0
CN1CCN(c2nccc(C(F)(F)F)n2)CC1C(=O)O (centres undefined) | 0
CCOCC12CCCOC1CCN(C(=O)c1ccncc1)C2 (centres undefined) | 0
C=CC[C@@H]1CC=C[C@@H](C)N1C(=O)COc1cccc(NC(=O)CC)c1 | 0
Cc1cc(C)c(NC(=O)Cn2ncc3c(N4CCN(c5ccccn5)CC4)ncnc32)c(C)c1 | 0
CC(C)N1CCn2nc(C(=O)NCC3COCCO3)cc2C1 (centres undefined) | 0
CCC1(CO)CCCN(c2ncc(C(F)(F)F)cc2Cl)C1 (centres undefined) | 0
CC(=O)CC1N(Cc2ccccc2)C(=O)C2N(C3CCCC3)C(=O)C3CC(=O)OC312 (centres undefined) | 0
COc1ccc(-c2nc3n(c(=O)c2C#N)CCCS3)cc1 | 0
SMILES | Tg IFNy HTS
COc1ccc(-c2cccc(-c3noc(C)n3)c2)c(OC)c1OC | -74.9
O=c1ncn(Cc2ccccn2)cc1-c1ccccc1 | 0
O=S1(=O)CCN(Cc2ccc(NS(=O)(=O)c3ccc(Cl)cc3)cc2)CC1 | -92
Cc1cc2c(cc3c(=O)n(CCC#N)nc(C)n32)s1 | -91
CCS(=O)(=O)N1C[C@@H]2COC[C@]2(COCc2ccncc2)C1 | 0
Cc1cccc(S(=O)(=O)N2CCc3nc(-c4cnn(C)c4)nc(NC4CC4)c3C2)c1 | -93.6
